PubChem BioAssay (EPA / NIEHS)
The source made the active and inactive calls. The calls were made as follows: active = hit-call score of the fitted dose curve at least 0.9, where 1 is the maximum; inactive = score below 0.9.

Experiments:
[1] = read-out: Interleukin-1 alpha (IL1a), IL1A (gene 3552); assay: BSK_KF3CT_IL1a: BioMAP Diversity Plus: KF3CT Assay for Interleukin-1 alpha (IL1a) Biomarker Activity (AID 2283070); conditions: primary human keratinocytes with fibroblasts; actives raise or lower the signal
Outline: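 Chemicals were dosed onto co-cultured human keratinocytes and foreskin fibroblasts, IL-1a was quantified by ELISA at 24 h, and activity was fitted in both directions relative to DMSO controls.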

[2] = read-out: Transforming growth factor beta 1 (TGFb1), TGFB1 (gene 7040); assay: BSK_KF3CT_TGFb1: BioMAP Diversity Plus: KF3CT Assay for Transforming growth factor beta 1 (TGFb1) Biomarker Activity (AID 2283072); conditions: primary human keratinocytes with fibroblasts; actives raise or lower the signal
Outline: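 Primary human skin cells (keratinocytes, foreskin fibroblasts) were co-cultured, exposed to test chemical and sampled at 24 h. TGF-b1 levels were measured by ELISA and fitted bidirectionally relative to DMSO.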

[3] = read-out: C-C motif chemokine 2 (Homo sapiens) (UniProt P13500); assay: BSK_KF3CT_MCP1: BioMAP Diversity Plus: KF3CT Assay for Monocyte Chemoattractant Protein 1 (MCP1/CCL2) Biomarker Activity (AID 2283073); conditions: primary human keratinocytes with fibroblasts; actives raise or lower the signal
Outline: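 Human keratinocyte–foreskin fibroblast co-culture; MCP-1 measured by ELISA 24 h after dosing. Bidirectional fit vs DMSO; cytotoxicity tracked by SRB total protein in parallel cultures.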

[4] = read-out: urokinase plasminogen activator (uPA), PLAU (gene 5328); assay: BSK_KF3CT_uPA: BioMAP Diversity Plus: KF3CT Assay for urokinase plasminogen activator (uPA) Biomarker Activity (AID 2283075); conditions: primary human keratinocytes with fibroblasts; actives raise or lower the signal
Outline: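 ELISA readout of uPA, analyzed for signal gain or loss relative to DMSO, from a human primary keratinocyte–foreskin fibroblast co-culture measured 24 h after chemical treatment.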

CD40, CD40 (gene 958) = assay: BSK_LPS_CD40: BioMAP Diversity Plus: LPS Assay for CD40 Biomarker Activity (AID 2283076); conditions: primary human HUVEC with PBMC; actives raise or lower the signal
Outline: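 HUVEC plus PBMC co-culture stimulated with LPS; CD40 quantified by ELISA 24 h after compound dosing. Fitting was bidirectional relative to DMSO. SRB staining of parallel cultures flagged overt cytotoxicity.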

[5] = read-out: E-selectin (Homo sapiens) (UniProt P16581); assay: BSK_LPS_Eselectin: BioMAP Diversity Plus: LPS Assay for Eselectin Biomarker Activity (AID 2283077); conditions: primary human HUVEC with PBMC; actives raise or lower the signal
Outline: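 Human umbilical vein endothelial cells co-cultured with PBMC under LPS stimulation; cell-surface E-selectin measured by ELISA 24 h after dosing. Change in either direction versus DMSO, with SRB total-protein staining in parallel cultures for cytotoxicity.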

[6] = read-out: Interleukin-8 (IL8), CXCL8 (gene 3576); assay: BSK_LPS_IL8: BioMAP Diversity Plus: LPS Assay for Interleukin-8 (IL8) Biomarker Activity (AID 2283078); conditions: primary human HUVEC with PBMC; actives raise or lower the signal
Outline: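 Human umbilical vein endothelial cells co-cultured with PBMC, LPS-stimulated, exposed to compound for 24 h. IL-8 quantified by ELISA; fitted in both directions against DMSO, with SRB total-protein staining of parallel cultures for cytotoxicity.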

[7] = BSK_LPS_SRB: Viability Assessment in the BioMAP Diversity Plus: LPS Assay (AID 2283079); conditions: primary human HUVEC with PBMC;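 also: total protein by sulforhodamine B absorbance as a cytotoxicity measure; measured one day after compound addition; fitted in both directions against DMSO so loss or gain of signal counts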
Outline: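 Co-culture of human umbilical vein endothelial cells and PBMC, read 24 h after dosing. Total protein by 0.1% SRB staining after 10% TCA fixation, absorbance at 560 nm; bidirectional fit against DMSO.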

Measured: AC50

Sequence of E-selectin (Homo sapiens) (P16581 whole entry, looked up): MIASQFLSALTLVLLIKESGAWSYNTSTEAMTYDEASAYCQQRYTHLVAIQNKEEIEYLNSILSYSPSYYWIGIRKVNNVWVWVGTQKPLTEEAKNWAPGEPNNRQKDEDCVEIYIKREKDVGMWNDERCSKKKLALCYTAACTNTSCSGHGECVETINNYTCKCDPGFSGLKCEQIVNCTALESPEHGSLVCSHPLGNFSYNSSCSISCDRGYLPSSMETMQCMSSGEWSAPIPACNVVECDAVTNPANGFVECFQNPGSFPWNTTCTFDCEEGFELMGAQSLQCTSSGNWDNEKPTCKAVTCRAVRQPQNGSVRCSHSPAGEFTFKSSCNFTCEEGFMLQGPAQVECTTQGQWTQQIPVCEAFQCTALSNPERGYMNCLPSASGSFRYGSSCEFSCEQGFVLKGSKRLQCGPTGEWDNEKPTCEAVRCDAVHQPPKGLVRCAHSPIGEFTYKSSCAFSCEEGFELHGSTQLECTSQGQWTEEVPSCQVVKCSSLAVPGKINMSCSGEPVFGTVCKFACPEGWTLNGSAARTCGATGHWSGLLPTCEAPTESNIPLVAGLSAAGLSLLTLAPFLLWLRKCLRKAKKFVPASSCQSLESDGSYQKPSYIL

CCCCCCC=O
inactive: all assays above

CCOC(=O)C1=NOC(c2ccccc2)(c2ccccc2)C1
active: [2] 0.113 µM
not listed: [6] | [7]
inactive: all other assays above

Nc1nc(N)nc(-c2ccccc2)n1
not listed: [2] | [7]
inactive: all other assays above

CCCCCCOC(=O)CCCCC(=O)OCCCCCC
not listed: [7]
inactive: all other assays above

Oc1ccccc1Cc1ccccc1O
not listed: [2] | [6]
inactive: all other assays above

Oc1c(Cl)cc(Cl)c(Cl)c1Cl
active: [2] 20 µM | [3] 20 µM | CD40, CD40 (gene 958) 20 µM | [5] 30.7 µM
inactive: [1] | [4]

C=CCCCCCCCCC=O
not listed: [6] | [7]
inactive: all other assays above
